Assay [1] in a line: P-glycoprotein substrates identified in KB-3-1 adenocarcinoma cell line, qHTS therapeutic library screen (AID 1346986). Note: nearly all actives have a fitted effect of over 60% in size.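 Note: potency is for cytotoxicity meaning loss of cell viability.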 The gist of the method: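 Viability by CellTiter-Glo after 72 h compound exposure at 37 degree C, 5% CO2. Cytotoxic call: curve class -1.1 to -2.4, maximum response >50%, AC50 < 10 uM, compared across KB-3-1 and P-gp-overexpressing KB-8-5-11.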
Assay [2] is described as follows: P-glycoprotein substrates identified in KB-8-5-11 adenocarcinoma cell line, qHTS therapeutic library screen (AID 1346987). Note: nearly all actives have a fitted effect of over 65% in size. In short, it runs like this:
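In this qHTS, P-gp-rich KB-8-5-11 cells received library compounds across a concentration range. Viability was quantified by luminescence after 72 h at 37 degree C.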
(In general: In qHTS, concentration-response curves come from the screen itself.)

Assay [3] in a line: qHTS of pediatric cancer cell lines to identify multiple opportunities for drug repurposing: Primary screen for TC32 cells (AID 1347089). Note: nearly all actives have a fitted effect of over 60% in size. The gist of the method:
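Measured quantity: luminescence from CellTiter-Glo, reflecting metabolically active TC32 cells following 48 h of compound. Curves came straight from multi-point titrations, with 8 or 11 points in primary and 11 in confirmatory screening.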

Assay [4] in a line: qHTS of pediatric cancer cell lines to identify multiple opportunities for drug repurposing: Primary screen for A673 cells (AID 1347092). Note: nearly all actives have a fitted effect of over 45% in size. In short, it runs like this:
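Cells are plated, rested 5 h, dosed by pintool, incubated 48 h, then lysed with CellTiter-Glo and read by luminescence. DMSO is the neutral control; bortezomib at 2.3 uM final is the positive control.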

Assay [5] can be described thus: qHTS of pediatric cancer cell lines to identify multiple opportunities for drug repurposing: Primary screen for SK-N-MC cells (AID 1347093). The gist of the method: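 Metabolically active cells were quantified by ATP-dependent luminescence (CellTiter-Glo, 15 min at room temperature) following 48 h treatment. Cells had been plated at 500-1,000 per well and settled for 5 h beforehand.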

Assay [6] can be described thus: qHTS of pediatric cancer cell lines to identify multiple opportunities for drug repurposing: Primary screen for BT-37 cells (AID 1347094). The gist of the method:
(§1)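 ATP-based luminescence (CellTiter-Glo) quantifies viability after a 48-hour exposure. Compounds are dosed across 8 or 11 final concentrations; DMSO and 2.3 µM bortezomib serve as controls.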

A short description of assay [7]: qHTS of pediatric cancer cell lines to identify multiple opportunities for drug repurposing: Primary screen for NB-EBc1 cells (AID 1347095). The gist of the method:
as §1

The nature of assay [8]: qHTS of pediatric cancer cell lines to identify multiple opportunities for drug repurposing: Primary screen for U-2 OS cells (AID 1347096). Note: nearly all actives have a fitted effect of over 50% in size. In short, it runs like this:
(§2)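 Viability after 48 h compound treatment at 37C, 500-1,000 cells/well, read as ATP luminescence with CellTiter-Glo. Primary screens used 11-point (MIPE, 0.78 nM-46 µM) or 8-point (NPC, 0.59 nM-46 µM) final concentrations; follow-up screens used 11-point dilutions.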

Assay [9] in a line: qHTS of pediatric cancer cell lines to identify multiple opportunities for drug repurposing: Primary screen for Saos-2 cells (AID 1347097). Note: nearly all actives have a fitted effect of over 40% in size. In short, it runs like this: as §1
Assay [10] can be described thus: qHTS of pediatric cancer cell lines to identify multiple opportunities for drug repurposing: Primary screen for NB1643 cells (AID 1347099). Note: nearly all actives have a fitted effect of over 50% in size. In short, it runs like this: as §1
A short description of assay [11]: qHTS of pediatric cancer cell lines to identify multiple opportunities for drug repurposing: Primary screen for LAN-5 cells (AID 1347100). In short, it runs like this:
as §2

A short description of assay [12]: NS1 protein of Zika virus - qHTS assay to identify small molecule inhibitors in human HEK 293 cells (AID 1347053). Note: nearly all actives have a fitted effect of over 55% in size. The gist of the method: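 In this cell-based screen, HEK 293 cultures received compound for one hour before Zika MR766 at MOI = 0.5. NS1 was quantified 24 hours later by TR-FRET, normalized to virus-free wells and infected wells.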
A short description of assay [13]: qHTS of pediatric cancer cell lines to identify multiple opportunities for drug repurposing: Primary screen for DAOY cells (AID 1347090). Note: nearly all actives have a fitted effect of over 55% in size. The gist of the method: (§3)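 Viability measured as metabolically active cells via CellTiter-Glo luminescence following 48 hours of compound exposure, 11-point dilutions in confirmatory testing. 500-1,000 cells/well plated 5 hours before dosing; controls were DMSO and 2.3 µM bortezomib.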

Assay [14] is described as follows: qHTS of pediatric cancer cell lines to identify multiple opportunities for drug repurposing: Primary screen for SJ-GBM2 cells (AID 1347091). The gist of the method: as §3
A short description of assay [15]: qHTS of pediatric cancer cell lines to identify multiple opportunities for drug repurposing: Primary screen for SK-N-SH cells (AID 1347098). Note: nearly all actives have a fitted effect of over 65% in size. In short, it runs like this: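 Cells (500-1,000/well) rested 5 h, then received compounds for 48 h; metabolically active cells were measured by CellTiter-Glo luminescence. Final concentrations spanned up to 46 µM (MIPE, 11-point) or 0.59 nM-46 µM (NPC, 8-point) in primary screens, 11-point in follow-ups.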

Each structure is given as a SMILES string. Where “and” joins values, the source holds several entries; their conditions need not be identical. Equal entries are not always repeated. Results filed as inconclusive are left out. A structure can be active in one record and inactive in another. Calls of active or inactive are those of the source. Calls come from the whole dose curve; as a rule, active = well fitted curve in the direction sought with a large enough effect; inconclusive = small, poorly fitted or top-dose-only effect, or another doubt; inactive = no such curve, though single readings can be large; an effect the other way counts as inactive or inconclusive.
Potency is the fitted concentration of half-maximal effect.

Take `O=C(O)C=Cc1ccc(Cn2ccnc2)cc1`: the Potency result in assay [1], in assay [2], in [3], in assay [4], in [5] and in [6] was “inactive” in each case. The Potency result in assay [7], in [8], in assay [9], in [10] and in assay [11] was “inactive” each time.

On to `CC[C@]12C=CCN3CC[C@@]4(c5cc([C@@]6(C(=O)OC)C[C@H]7C[C@@H](C(C)(F)F)CN(Cc8c6[nH]c6ccccc86)C7)c(OC)cc5N(C)[C@H]4[C@@](O)(C(=O)OC)[C@H]1OC(C)=O)[C@@H]32`, for which the Potency in [2] was 0.743 µM (active); in assay [12], 7.43 µM (active); in assay [3], 0.0587 µM (active); in assay [13], 0.0296 µM (active); in assay [4], 0.0047 µM (active); in assay [5], 0.003 µM (active). The Potency in assay [6] was 0.0273 µM (active); in assay [7], 0.0118 µM (active); in assay [9] it was 0.0083 µM (active); in assay [10], 0.132 µM (active); in assay [11], 0.0053 µM (active).

As for `CC(C=CC1=C(C)CCCC1(C)C)=CC=CC(C)=CC(=O)Nc1ccc(O)cc1`, the Potency in assay [2] is 24.1 µM (active); in assay [13], 42.9 µM (active); in assay [14], 38.2 µM (active); in assay [4], 2.7 µM (active); in assay [5], 3.82 µM (active); in assay [6], 17.7 µM (active). Moreover, the Potency in [7] is 3.4 µM (active); in [8] it was 42.9 µM (active); in assay [9], 27 µM (active); in [15], 55.5 µM (active); in assay [10], 17.1 µM (active); in assay [11] it was 3.4 µM (active).

Regarding `N#Cc1c(NC(=O)c2cccc3ccccc23)sc2c1CCCC2`, the Potency was 366 nM (active) in assay [1]; 418 nM (active) and 291 nM (active) in assay [2]; 10.5 µM (active) in assay [12]; 1.04 µM (active) in assay [3]; 0.296 µM (active) in [13]; 0.235 µM (active) in assay [5]. The Potency in assay [6] is 1.09 µM (active); in [7] it was 0.332 µM (active); in assay [9], 0.132 µM (active); in [10], 4.69 µM (active); in [11], 0.148 µM (active).

For `c1cncc(CN2CCC(n3ncc4c(N5CCOCC5)nc(-c5ccc6[nH]ccc6c5)nc43)CC2)c1`, the Potency was 469 nM (active) and 2.31 µM (active) in [2]; 14.8 µM (active) in assay [12]; 18.7 µM (active) in [13]; 11.8 µM (active) in assay [4]; 7.43 µM (active) in assay [5]; 7.69 µM (active) in [6]. Besides, the Potency in assay [7] is 4.69 µM (active); in assay [15], 19.2 µM (active); in assay [10], 6.62 µM (active); in [11], 14.8 µM (active). Also, the Potency result in assay [8] was “inactive”.

In the case of `COC(=O)[C@@H]1CC2=CC(=O)CC[C@]2(C)[C@@]23O[C@@H]2C[C@@]2(C)[C@H](CC[C@@]24CCC(=O)O4)[C@@H]13`, the Potency result in assay [1], in assay [2], in assay [12], in [3], in [13] and in [14] was “inactive” in each case. Besides, the Potency result in [4], in [5], in assay [6], in [7], in assay [8] and in assay [9] was “inactive” throughout. Further, the Potency result in assay [15], in [10] and in assay [11] was “inactive” in each case.

As for `COC(=O)[C@H](CCCN=C(N)N)NS(=O)(=O)c1ccc(C)cc1`, the Potency entry in assay [2], in [12], in assay [13], in assay [14], in assay [4] and in assay [5] was “inactive” in each case. In addition, the Potency entry in assay [6], in assay [7], in [8], in [10] and in assay [11] was “inactive” in each case.

Consider `Nc1ccc(C(=O)Nc2cccc(-c3nc(N4CCOCC4)c4oc5ncccc5c4n3)c2)cn1`, for which the Potency entry in assay [1] is “inactive and 13 µM (active)”; in assay [2], “inactive and 9.2 µM (active)”; in [14], 3.72 µM (active); in assay [4], 14.8 µM (active); in assay [5], 1.18 µM (active); in [6], 13.7 µM (active). Moreover, the Potency in assay [7] was 2.35 µM (active); in assay [8], 18.7 µM (active); in assay [9], 8.33 µM (active); in [10], 2.35 µM (active); in assay [11] it was 6.62 µM (active). In addition, the Potency entry in [3] was “inactive”.

With `Cc1ncc(-c2ccnc(Nc3ccc(S(C)(=O)=O)cc3)n2)n1C(C)C`, the Potency in [2] was 7.43 µM (active) and 13 µM (active); in assay [12], 4.69 µM (active); in [3], 13.1 µM (active); in [13], 4.69 µM (active); in assay [14] it was 1.32 µM (active); in assay [4], 0.935 µM (active). Further, the Potency was 2.35 µM (active) in assay [5]; 6.11 µM (active) in assay [6]; 2.35 µM (active) in [7]; 3.72 µM (active) in assay [9]; 2.35 µM (active) in assay [10].

As for `NC(=O)N1CCC(CC(=O)N2CCC([C@H]3c4ncc(Br)cc4CCc4cc(Cl)cc(Br)c43)CC2)CC1`, the Potency is 7.43 µM (active) in [2]; 23.5 µM (active) in assay [13]; 16.6 µM (active) in assay [14]; 14.8 µM (active) in assay [4]; 14.8 µM (active) in assay [5]; 19.3 µM (active) in assay [6]. The Potency in [7] was 13.2 µM (active); in assay [9], 18.7 µM (active); in assay [10] it was 14.8 µM (active); in assay [11], 7.43 µM (active).

Consider `CCCCCN=C(N)NN=Cc1c[nH]c2ccc(OC)cc12`, for which the Potency in assay [2] was 10.5 µM (active); in [3], 16.5 µM (active); in [4] it was 9.35 µM (active); in assay [5], 3.72 µM (active). For the same molecule, the Potency result in assay [15] is “inactive”.

Turning to `CN(C)CCN1C(=O)c2cccc3cc(N)cc(c23)C1=O`, the Potency in assay [2] is 14.8 µM (active); in assay [13] it was 23.5 µM (active); in assay [14] it was 14.8 µM (active); in assay [4], 14.8 µM (active); in assay [6], 6.85 µM (active); in assay [7], 1.87 µM (active). For the same molecule, the figures for the Potency in assay [15], in assay [10] and in assay [11] were 21.5 µM (active), 18.7 µM (active) and 2.96 µM (active), respectively. For the same molecule, the Potency entry in assay [12] is “inactive”.

The values above are taken from PubChem BioAssay (NCATS).
